Records with an inconclusive call do not appear. Where a call stands in place of a potency, no number is given. Unmarked numbers belong to inactive results. Active and inactive are the calls of the source. The call rests on the fitted dose curve; in most records, active means well fitted cell-killing curve with a large enough effect in the repeat runs; inconclusive means weak or mixed curves, or effect the other way; inactive means no such curve, though single readings can be large or run the other way.
Potency means the concentration at half of the fitted maximal effect.

A short description of the assay: qHTS assay for identifying genotoxic compounds that show differential cytotoxicity against isogenic chicken DT40 cell lines with known DNA damage response pathways - Rev3 mutant cell line (AID 743014). Further: nearly all actives have a fitted effect of over 55% in size. To be noted: chicken DT40 Rev3-/- viability, CellTiter-Glo, 40 h; series mostly up to 68.4 µM.
As for `Cc1ccccc1S(=O)(=O)O`, the Potency entry is “inactive”.
In the case of `COc1cc2nc(N3CCN(C(=O)C4COc5ccccc5O4)CC3)nc(N)c2cc1OC` (stereo not drawn), the Potency result is “inactive”.
With `C=CC(=O)OCCOc1ccccc1`, the Potency was 61.1 µM (active).
In the case of `C[C@H]1C[C@H]2[C@@H]3CCC4=CC(=O)C=C[C@]4(C)[C@@]3(Cl)[C@@H](O)C[C@]2(C)[C@@]1(O)C(=O)CO`, the Potency result is “inactive”.
Turning to `CCOc1ccc(O)cc1`, the Potency was 54.5 µM (active).
For `Clc1ccc2c(c1)CCc1cccnc1C2=C1CCNCC1`, the Potency is 7.5 µM (active).
`CC(C)=CCC/C(C)=C/CC/C(C)=C/CO`: the Potency was 54.5 µM (active).
`CCCCCCCN`: the Potency entry was “inactive”.
On the same count and under the same terms, the result for `CCCCCCCC#N` reads “inactive”.
Regarding `COCC(C)OC(C)=O` (stereo not drawn), the Potency result is “inactive”.
The same measure, in the same setting: to `CCCCC(CC)CN1C(=O)C2C3C=CC(C3)C2C1=O` (stereo not drawn) belongs 27.3 µM (active).
On the same count and under the same terms, the result for `C1CCCNCCC1` reads “inactive”; that for `CC1=CC=C(C(C)C)CC1`, “inactive”.
Take `Cc1cccc(Nc2ccccc2)c1`: the Potency is 30.6 µM (active).
For `C=C1[C@H]2CC[C@@H]3[C@H]2C(C)(C)CCC[C@]13C`, the Potency result was “inactive”.
Turning to `CCCCC`, the Potency entry was “inactive”.
On the same count and under the same terms, to `COc1cc(Cl)ccc1Oc1ccc(Cl)cc1Cl` belongs “inactive”; to `CN1CCN(C(c2ccccc2)c2ccccc2)CC1`, “inactive”.
Consider `O=C1OC(=O)C2C3C=CC(C3)C12` (stereo not drawn), for which the Potency result was “inactive”.
Regarding `CCCCCCCCCCCC(=O)OC[C@@H](O)[C@H]1OC[C@H](OCCO)[C@H]1OCCO`, the Potency was 53.2 µM (active).
As to `CCn1cc(C(=O)O)c(=O)c2cnc(N3CCNCC3)nc21`, the Potency result was “inactive”.
With `CCCCC(CC)COC(=O)COc1ccc(Cl)cc1Cl` (stereo not drawn), the Potency entry is “inactive”.
Turning to `CN(C)c1ccc(/C=C/c2ccc([N+](=O)[O-])cc2)cc1`, the activity, negative = cytotoxicity was -15.9% [at 8.53 µM].

The values are drawn from PubChem BioAssay (Tox21).
